This passage reports outcome results from PubChem BioAssay AID624345 (National Center for Advancing Translational Sciences (NCATS), 2012).

The source made the active and inactive calls.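 How the source made its calls: active means IC50 of 75 µM or lower for blocking USP2 cleavage of diubiquitin, judged on gels; inconclusive means IC50 above 75 µM but below 100 µM; inactive means IC50 of 100 µM or more.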

Chain of Ubiquitin carboxyl-terminal hydrolase 2 (Homo sapiens) (O75604 whole entry, looked up): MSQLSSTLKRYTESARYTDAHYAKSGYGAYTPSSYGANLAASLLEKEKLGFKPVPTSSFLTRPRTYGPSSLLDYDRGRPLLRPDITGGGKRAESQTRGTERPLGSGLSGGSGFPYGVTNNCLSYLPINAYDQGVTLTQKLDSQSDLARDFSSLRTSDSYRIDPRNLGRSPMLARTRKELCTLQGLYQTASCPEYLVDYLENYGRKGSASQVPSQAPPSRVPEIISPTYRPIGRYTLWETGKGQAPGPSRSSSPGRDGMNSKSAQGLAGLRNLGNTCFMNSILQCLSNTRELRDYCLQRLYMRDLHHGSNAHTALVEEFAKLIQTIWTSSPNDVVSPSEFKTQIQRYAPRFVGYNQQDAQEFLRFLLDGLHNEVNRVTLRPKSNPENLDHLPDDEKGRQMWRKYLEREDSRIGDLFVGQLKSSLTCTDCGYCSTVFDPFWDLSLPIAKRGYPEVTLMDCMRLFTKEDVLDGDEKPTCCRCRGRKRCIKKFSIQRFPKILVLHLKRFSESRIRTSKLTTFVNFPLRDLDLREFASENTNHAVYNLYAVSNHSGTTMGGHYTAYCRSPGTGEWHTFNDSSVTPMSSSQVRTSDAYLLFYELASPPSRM

The target in the assay is Ubiquitin carboxyl-terminal hydrolase 2 (Homo sapiens) (UniProt O75604). Nature of the assay: Inhibitors of USP1/UAF1: Hit Validation in USP2 Diubiquiting Gel Assay. The settings on record: USP2 K63-diubiquitin cleavage, SDS-PAGE gel densitometry. The source says:
Deubiquitinating enzymes (DUBs) are a class of enzymes that can cleave isopeptide bond formed between the C-terminal carboxylate of ubiquitin and a lysine side-chain amino group on the target protein. Among them, ubiquitin specific proteases (USPs) constitute the largest DUB family. Human USPs are emerging as promising targets for pharmacological intervention because of their connection to a number of human diseases, including prostate, colon and breast cancer (1, 2), pediatric acute lymphoblastic leukemia (3), and familial cylindromatosis (4). The advantage of inhibiting USPs lies in the potential specificity of therapeutic intervention that can lead to better efficacy and reduce nonspecific side effects. In a collaboration between the University of Delaware and the NIH Chemical Genomics Center, a high-throughput screen assay was developed to screen for USP1/UAF1 inhibitors. This miniaturized assay has a fluorescent read-out and is used to screen the NIH Molecular Libraries Small Molecule Repository (MLSMR) in order to identify a small molecule that inhibits USP1. Follow-up assays have also been developed to further test the hits from the primary screen. This assay validates the hits identified from the primary screen using a USP2 diubiquiting gel assay. NIH Chemical Genomics Center [NCGC] NIH Molecular Libraries Probe Centers Network [MLPCN] MLPCN Grant: DA030552 Assay Submitter (PI): Zhihao Zhuang, University of Delaware 1. Priolo, C., et al. (2006) The isopeptidase USP2a protects human prostate cancer from apoptosis. Cancer Res 66, 8625-8632 2. Popov, N., et al. (2007) The ubiquitin-specific protease USP28 is required for MYC stability. Nat Cell Biol 9, 765-774 3. […]
The inhibition assay contains 20 nM USP2, 2 microM K63 linked diubiquitin, and inhibitors at varied concentrations (0.08 microM - 114 microM). […] The intensity of the individual diubiquitin and monoubiquitin band was quantified using Quantity One 4.3.1 (Biorad, Hercules, CA). The percentage of the conversion was determined and used to calculate the reaction rate. […]
For `Cc1ccccc1-c1nc(NCc2cccs2)c2ccccc2n1`, the compound was classed as inactive.
In the case of `Cc1cccc(CNc2ccnc(-c3ccccc3C(F)(F)F)n2)c1`, the compound was called inactive.
For the compound `FC(F)(F)c1ccccc1-c1nc(NCc2cccs2)c2ccccc2n1`, the outcome was inactive.
